From the supplement of paper PMC11732987, “Enantioselective OTUD7B fragment discovery through chemoproteomics screening and high-throughput optimisation” (Communications Chemistry, 2025)

Experiments:
Experiment in all cases: log2 ratio of Biotin-Ahx-Ub-VS probe labelling (fragment/DMSO); higher = less target engagement (more negative = stronger competition), active = hit call of the paper (q ≤ 0.05, log2 ratio ≤ -1)
Conditions in all cases: compound concentration: 200 uM; treatment time: 3 h
USP19 = molecular target: T1, USP19 (UniProt O94966)
T1 sequence (whole entry): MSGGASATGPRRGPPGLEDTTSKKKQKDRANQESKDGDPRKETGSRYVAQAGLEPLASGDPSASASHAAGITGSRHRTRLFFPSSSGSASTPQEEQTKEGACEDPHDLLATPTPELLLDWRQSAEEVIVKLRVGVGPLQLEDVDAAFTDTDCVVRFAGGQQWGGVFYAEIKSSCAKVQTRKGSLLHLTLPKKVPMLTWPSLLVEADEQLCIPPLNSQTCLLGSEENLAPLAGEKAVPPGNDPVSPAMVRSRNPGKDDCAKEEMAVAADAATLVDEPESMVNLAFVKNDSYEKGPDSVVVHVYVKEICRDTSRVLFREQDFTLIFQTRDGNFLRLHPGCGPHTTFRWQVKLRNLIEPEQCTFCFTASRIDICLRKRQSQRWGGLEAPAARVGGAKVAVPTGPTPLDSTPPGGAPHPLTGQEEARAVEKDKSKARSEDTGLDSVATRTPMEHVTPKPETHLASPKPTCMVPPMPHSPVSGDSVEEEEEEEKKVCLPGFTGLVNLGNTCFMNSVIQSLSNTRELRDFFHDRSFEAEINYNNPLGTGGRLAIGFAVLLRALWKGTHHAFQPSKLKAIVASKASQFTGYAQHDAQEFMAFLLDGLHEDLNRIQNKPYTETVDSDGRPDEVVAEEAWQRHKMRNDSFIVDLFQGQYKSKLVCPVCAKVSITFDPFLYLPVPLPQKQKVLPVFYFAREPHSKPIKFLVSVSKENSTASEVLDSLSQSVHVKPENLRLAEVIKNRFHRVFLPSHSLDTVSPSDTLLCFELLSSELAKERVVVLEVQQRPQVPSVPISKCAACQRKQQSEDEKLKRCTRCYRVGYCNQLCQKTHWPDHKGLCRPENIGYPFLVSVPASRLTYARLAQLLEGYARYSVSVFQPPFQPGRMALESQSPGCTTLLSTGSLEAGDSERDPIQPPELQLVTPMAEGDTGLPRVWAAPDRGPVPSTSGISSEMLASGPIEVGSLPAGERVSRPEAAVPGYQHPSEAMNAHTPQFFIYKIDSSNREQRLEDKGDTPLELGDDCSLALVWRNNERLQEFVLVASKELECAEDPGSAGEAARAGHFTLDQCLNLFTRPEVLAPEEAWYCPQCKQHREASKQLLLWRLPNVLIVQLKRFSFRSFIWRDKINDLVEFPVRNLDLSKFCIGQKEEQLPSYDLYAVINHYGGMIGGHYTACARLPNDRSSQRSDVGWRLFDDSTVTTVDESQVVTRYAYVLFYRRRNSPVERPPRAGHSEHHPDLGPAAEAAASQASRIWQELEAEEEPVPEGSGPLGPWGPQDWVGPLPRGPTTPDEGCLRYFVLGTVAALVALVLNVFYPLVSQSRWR
How it was run: (§1)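 HEK293T lysate (495 µg per sample, in Tris/CHAPS/IGEPAL buffer with protease inhibitors) was exposed in triplicate for 3 h to fragment at 200 µM or to vehicle, then to Biotin-Ahx-Ub-VS at 0.5 µM final for 1 h. Labelled DUBs were enriched on NeutrAvidin, digested with LysC and trypsin, and analysed by diaPASEF LC-MS/MS. Spectronaut label-free quantities were normalised to the global median, and values are average log2 ratios of fragment over vehicle from an unpaired t-test. Only proteins with ≥2 unique peptides were used.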

USP24 = USP24 (UniProt Q9UPU5)
Chain of USP24 (Q9UPU5 whole entry): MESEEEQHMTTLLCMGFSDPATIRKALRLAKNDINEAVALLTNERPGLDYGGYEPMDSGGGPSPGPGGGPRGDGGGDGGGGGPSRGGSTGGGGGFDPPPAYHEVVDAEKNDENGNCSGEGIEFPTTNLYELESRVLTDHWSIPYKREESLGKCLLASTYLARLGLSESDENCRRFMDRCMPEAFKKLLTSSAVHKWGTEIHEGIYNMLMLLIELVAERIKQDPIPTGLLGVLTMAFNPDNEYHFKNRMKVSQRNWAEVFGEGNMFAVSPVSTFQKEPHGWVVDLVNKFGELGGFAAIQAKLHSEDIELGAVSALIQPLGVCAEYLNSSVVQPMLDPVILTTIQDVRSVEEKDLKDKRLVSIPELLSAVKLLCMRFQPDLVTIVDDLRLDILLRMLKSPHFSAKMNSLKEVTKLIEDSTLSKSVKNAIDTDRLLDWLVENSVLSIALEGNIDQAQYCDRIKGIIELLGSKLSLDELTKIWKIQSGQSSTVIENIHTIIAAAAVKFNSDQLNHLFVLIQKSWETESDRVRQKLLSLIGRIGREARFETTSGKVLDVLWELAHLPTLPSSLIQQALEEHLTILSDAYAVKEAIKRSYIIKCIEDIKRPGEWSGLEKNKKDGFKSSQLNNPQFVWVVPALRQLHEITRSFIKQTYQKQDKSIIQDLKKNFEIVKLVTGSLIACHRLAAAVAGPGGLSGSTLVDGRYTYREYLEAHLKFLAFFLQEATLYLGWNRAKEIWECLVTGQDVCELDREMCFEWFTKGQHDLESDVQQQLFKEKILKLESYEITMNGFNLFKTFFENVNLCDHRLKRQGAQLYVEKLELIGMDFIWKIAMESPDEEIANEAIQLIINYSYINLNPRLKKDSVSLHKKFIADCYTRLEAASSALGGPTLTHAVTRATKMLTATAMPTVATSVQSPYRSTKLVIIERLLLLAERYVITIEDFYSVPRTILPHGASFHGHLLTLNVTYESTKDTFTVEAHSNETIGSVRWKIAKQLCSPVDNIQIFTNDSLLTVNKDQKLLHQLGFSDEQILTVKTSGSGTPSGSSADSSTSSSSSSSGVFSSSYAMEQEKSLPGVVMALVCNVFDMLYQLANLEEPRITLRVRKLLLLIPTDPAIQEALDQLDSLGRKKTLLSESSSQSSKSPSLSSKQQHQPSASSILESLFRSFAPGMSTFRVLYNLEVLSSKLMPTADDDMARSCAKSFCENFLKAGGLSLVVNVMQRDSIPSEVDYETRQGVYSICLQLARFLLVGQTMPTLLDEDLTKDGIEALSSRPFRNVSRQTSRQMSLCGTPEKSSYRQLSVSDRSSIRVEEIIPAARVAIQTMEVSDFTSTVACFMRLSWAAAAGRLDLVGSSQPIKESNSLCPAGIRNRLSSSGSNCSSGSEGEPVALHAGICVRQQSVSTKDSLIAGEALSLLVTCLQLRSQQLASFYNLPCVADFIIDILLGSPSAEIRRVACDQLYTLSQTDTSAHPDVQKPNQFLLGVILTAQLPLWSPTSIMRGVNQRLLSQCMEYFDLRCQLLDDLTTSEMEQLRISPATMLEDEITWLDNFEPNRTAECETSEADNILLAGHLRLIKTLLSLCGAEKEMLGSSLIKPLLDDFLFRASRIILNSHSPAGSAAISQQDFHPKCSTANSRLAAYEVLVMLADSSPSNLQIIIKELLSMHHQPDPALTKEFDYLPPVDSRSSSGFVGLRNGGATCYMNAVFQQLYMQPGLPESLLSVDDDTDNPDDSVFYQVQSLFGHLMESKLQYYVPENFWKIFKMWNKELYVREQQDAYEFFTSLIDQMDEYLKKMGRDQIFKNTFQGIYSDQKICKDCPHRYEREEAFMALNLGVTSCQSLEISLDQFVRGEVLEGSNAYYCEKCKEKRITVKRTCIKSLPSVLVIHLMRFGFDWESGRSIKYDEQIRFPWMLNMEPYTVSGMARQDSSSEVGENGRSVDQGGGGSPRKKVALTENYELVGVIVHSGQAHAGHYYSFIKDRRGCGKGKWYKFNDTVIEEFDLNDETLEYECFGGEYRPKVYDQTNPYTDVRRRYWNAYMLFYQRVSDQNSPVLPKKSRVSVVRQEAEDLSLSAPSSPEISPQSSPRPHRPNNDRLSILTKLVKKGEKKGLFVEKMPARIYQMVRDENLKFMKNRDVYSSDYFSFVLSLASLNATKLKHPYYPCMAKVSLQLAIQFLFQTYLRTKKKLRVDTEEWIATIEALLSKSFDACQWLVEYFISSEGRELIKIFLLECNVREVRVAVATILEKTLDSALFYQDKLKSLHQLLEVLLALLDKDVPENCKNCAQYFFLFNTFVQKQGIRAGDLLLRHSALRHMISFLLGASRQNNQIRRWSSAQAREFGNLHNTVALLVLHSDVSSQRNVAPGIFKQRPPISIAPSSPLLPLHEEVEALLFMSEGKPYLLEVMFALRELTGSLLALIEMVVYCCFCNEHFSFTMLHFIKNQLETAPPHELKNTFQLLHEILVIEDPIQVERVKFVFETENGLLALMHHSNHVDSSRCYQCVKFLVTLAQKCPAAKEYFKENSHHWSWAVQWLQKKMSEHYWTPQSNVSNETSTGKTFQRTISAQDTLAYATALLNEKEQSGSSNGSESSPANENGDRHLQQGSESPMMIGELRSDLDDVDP
How it was run: as §1

USP25 = molecular target: T2, USP25 (UniProt Q9UHP3)
T2 sequence (whole entry): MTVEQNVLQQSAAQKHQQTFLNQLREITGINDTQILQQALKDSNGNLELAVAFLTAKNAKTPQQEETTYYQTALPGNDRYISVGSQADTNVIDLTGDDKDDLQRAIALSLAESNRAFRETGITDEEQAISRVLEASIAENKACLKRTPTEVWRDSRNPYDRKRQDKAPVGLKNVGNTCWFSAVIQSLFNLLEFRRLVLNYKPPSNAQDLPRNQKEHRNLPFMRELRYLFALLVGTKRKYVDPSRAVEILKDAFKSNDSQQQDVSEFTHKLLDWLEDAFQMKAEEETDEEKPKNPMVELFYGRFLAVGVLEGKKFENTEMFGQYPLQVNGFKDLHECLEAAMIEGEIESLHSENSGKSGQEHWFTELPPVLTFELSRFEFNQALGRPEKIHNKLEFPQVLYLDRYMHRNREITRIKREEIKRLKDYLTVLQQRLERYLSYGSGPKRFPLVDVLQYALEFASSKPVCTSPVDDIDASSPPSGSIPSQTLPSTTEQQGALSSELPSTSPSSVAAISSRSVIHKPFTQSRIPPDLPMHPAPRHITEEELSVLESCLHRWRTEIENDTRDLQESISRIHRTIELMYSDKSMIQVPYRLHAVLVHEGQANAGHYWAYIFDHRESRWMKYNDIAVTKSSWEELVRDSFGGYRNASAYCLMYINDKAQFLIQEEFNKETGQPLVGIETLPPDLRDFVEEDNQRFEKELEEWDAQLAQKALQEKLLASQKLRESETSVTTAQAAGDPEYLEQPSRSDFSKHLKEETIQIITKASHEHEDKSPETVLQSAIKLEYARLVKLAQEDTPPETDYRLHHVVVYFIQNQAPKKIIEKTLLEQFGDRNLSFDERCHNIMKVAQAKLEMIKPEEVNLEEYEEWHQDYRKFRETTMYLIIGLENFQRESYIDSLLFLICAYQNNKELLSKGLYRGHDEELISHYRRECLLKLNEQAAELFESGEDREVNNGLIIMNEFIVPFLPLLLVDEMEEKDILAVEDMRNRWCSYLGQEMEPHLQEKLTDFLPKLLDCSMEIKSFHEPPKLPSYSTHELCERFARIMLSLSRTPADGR
How it was run: as §1

USP28 = molecular target: T3, USP28 (UniProt Q96RU2)
T3 sequence (whole entry): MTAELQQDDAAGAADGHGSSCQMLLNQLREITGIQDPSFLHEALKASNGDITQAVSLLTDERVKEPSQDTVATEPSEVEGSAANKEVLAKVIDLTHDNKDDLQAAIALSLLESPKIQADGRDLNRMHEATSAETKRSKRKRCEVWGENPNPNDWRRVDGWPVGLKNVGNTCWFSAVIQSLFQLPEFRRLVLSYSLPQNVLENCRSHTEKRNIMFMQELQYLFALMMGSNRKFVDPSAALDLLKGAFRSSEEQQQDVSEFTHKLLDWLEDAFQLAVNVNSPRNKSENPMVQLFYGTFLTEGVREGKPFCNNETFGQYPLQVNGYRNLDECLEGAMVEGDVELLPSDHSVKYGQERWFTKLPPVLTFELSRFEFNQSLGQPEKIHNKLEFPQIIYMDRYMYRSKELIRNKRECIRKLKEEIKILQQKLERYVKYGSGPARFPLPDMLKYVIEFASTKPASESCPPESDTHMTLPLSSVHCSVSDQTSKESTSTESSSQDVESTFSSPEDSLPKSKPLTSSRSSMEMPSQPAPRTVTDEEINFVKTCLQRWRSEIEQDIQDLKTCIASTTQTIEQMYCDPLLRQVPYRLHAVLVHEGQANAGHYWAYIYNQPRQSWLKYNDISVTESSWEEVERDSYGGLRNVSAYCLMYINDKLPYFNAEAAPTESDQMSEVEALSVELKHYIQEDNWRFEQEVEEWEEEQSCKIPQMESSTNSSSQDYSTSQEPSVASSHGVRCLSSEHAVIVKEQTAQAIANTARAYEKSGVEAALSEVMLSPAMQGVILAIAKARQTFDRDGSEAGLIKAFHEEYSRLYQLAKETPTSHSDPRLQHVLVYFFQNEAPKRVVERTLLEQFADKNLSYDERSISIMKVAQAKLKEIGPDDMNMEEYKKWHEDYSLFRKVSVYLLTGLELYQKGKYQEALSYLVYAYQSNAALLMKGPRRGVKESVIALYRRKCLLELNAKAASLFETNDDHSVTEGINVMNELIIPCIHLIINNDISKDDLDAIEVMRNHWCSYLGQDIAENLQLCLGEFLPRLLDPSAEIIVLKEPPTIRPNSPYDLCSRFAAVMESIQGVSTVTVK
How it was run: as §1

Measured: log2 ratio of Biotin-Ahx-Ub-VS probe labelling

CCN1C(=O)C2CN(C(=O)CCl)CCN2C1=O (centres undefined)
inactive: USP19 -0.175 | USP24 -0.0184 | USP25 -0.141 | USP28 -0.324
